DT40 TDP1 CPT: qHTS for Inhibitors of human tyrosyl-DNA phosphodiesterase 1 (TDP1): qHTS in cells in presence of CPT | chicken DT40 Tdp1-/-;hTDP1 cells + 20 nM CPT, ATP luminescence, 48 h | Potency, µM (doses to about 46.2 µM), without a hit: at the top dose activity change, negative = growth inhibition, usual class: inhibitors | actives 12% (n = 420,000); note: potency is the fitted concentration of half-maximal effect; nearly all actives have a fitted effect of over 55% in size
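Chicken DT40 Tdp1-/- cells complemented with human TDP1, 400 cells/well, exposed to compounds plus 20 nM camptothecin for at least 48 h at 37 C; viability read as ATP content by CellTiter-Glo luminescence.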
HT1080 IDH1KD tx: qHTS for induction of synthetic lethality in tumor cells producing 2HG: qHTS for the HT-1080-IDH1KD cell line; HT-1080 IDH1 knockdown viability, ATP luminescence, 48 h; Potency, µM (top dose mostly 46.1 µM), inactives show at the top dose activity, negative = toxicity, most hits filed as cytotoxic; actives 2% (n = 360,000); AID 686971, 2013;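 note: potency is the fitted concentration of half-maximal effect; 0% = DMSO wells and -100% = cell-free medium wells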
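In this qHTS, HT-1080 cells depleted of IDH1 are exposed for 48 h at 37 °C to compound titrations. Toxicity is scored from CellTiter-Glo luminescence, with DMSO as full viability and medium alone as none.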
HT1080-NT tox: qHTS for induction of synthetic lethality in tumor cells producing 2HG: qHTS for the HT-1080-NT fibrosarcoma cell line. Potency, µM (highest dose often 46.1 µM), for the others: at the top dose activity, negative = less viability, usual class: cytotoxic. actives 1.6% (n = 360,000). HT-1080-NT fibrosarcoma viability, CellTiter-Glo ATP luminescence, 48 h. AID 686970, 2013;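 note: NT is the 2HG producing partner of a matched IDH1 knockdown line; potency is the fitted concentration of half-maximal effect; 0% = DMSO-treated cells and -100% = media-only wells without cells; nearly all actives have a fitted effect of over 55% in size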
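Read-out is CellTiter-Glo luminescence after 10 minutes at room temperature, following 48 hours' compound treatment of HT-1080-NT cells (750 cells/well, RPMI, 5% FBS, 37 degrees C).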
TDP1 cell noCPT: qHTS for Inhibitors of human tyrosyl-DNA phosphodiesterase 1 (TDP1): qHTS in cells in absence of CPT. DT40 Tdp1-/- hTDP1 cells, no CPT, ATP luminescence, 48 h. Potency, µM (doses to about 46.2 µM), inactives show at the top dose activity change, negative = growth inhibition, hits mostly inhibitors. AID 686978, 2013. actives 15% (n = 420,000); note: potency is the fitted concentration of half-maximal effect; nearly all actives have a fitted effect of over 55% in size
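No-CPT arm: Tdp1-/-;hTDP1 DT40 cells (400/well) plus compounds, incubated ≥48 hr at 37 °C. Readout CellTiter-Glo luminescence.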
IL-1B inflam inh: qHTS for Inhibitors of Inflammasome Signaling: IL-1-beta AlphaLISA Primary Screen | THP-1 LPS/ATP IL-1B secretion, AlphaLISA, 16 h; active compounds read low | activity change, % at 57.5 µM | actives 4.7% (n = 360,000) | AID 743279, 2014; in the data active = activity change below about -50%; inconclusive = mostly about -30% to -49%
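THP-1 cells pretreated 1 hr with compounds (up to 57.5 uM final), then stimulated with LPS (250 ng/mL final) plus ATP (1.25 mM final); secreted IL-1B measured by AlphaLISA after 16 hr, decreased signal indicating inhibition.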
* = called active by the depositor. Only some compounds are listed: those with a hit (about 19% of all), similar ones and a draw of the others. Unless noted, calls come from the whole dose curve; as a rule, active = well fitted curve in the direction sought with a large enough effect; inconclusive = small, poorly fitted or top-dose-only effect, or another doubt; inactive = no such curve, though single readings can be large; an effect the other way counts as inactive or inconclusive. Unless noted, % is set by controls: 0 for no effect and ±100 for the full control effect.

For Cc1ccc(-n2ncc(C(=O)N3CCN(Cc4ccccc4)CC3)c2C2CCN(C(=O)OC(C)(C)C)CC2)c(C)c1 the results were DT40 TDP1 CPT 4.6µM* and TDP1 cell noCPT 13µM*.
For FC(F)(F)c1nc(NCc2cccnc2)c2ccccc2n1 the results were DT40 TDP1 CPT inconclusive, HT1080 IDH1KD tx -13%, HT1080-NT tox -12%, TDP1 cell noCPT 23µM* and IL-1B inflam inh -3.
Screening COc1ccc(C)cc1S(=O)(=O)Nc1cccc(-c2cn3cccnc3n2)c1 returned DT40 TDP1 CPT 6%, HT1080 IDH1KD tx -5%, HT1080-NT tox -10%, TDP1 cell noCPT inconclusive and IL-1B inflam inh -20.
Screening CCc1noc(C)c1C(=O)N(Cc1ccccc1)c1c(N)n(CCOC)c(=O)[nH]c1=O returned DT40 TDP1 CPT 3%, HT1080 IDH1KD tx 9%, HT1080-NT tox 0%, TDP1 cell noCPT inconclusive and IL-1B inflam inh -6.
Screening C#CCOc1ccc(/C=C2/C(=O)ON=C2C)cc1Br returned DT40 TDP1 CPT 23µM*, HT1080 IDH1KD tx 2%, HT1080-NT tox -4%, TDP1 cell noCPT 26µM* and IL-1B inflam inh -27.
Screening Cc1cc(C)cc(OCC(=O)Nc2ccc(S(=O)(=O)Nc3onc(C)c3C)cc2)c1 returned DT40 TDP1 CPT 2% and TDP1 cell noCPT -8%.
Screening C#CCOCCOCCOCCNc1nc(N2CCN(C(=O)[C@H]([C@@H](C)CC)n3cc([C@@H](N)CC(C)C)nn3)CC2)nc(N2CCN(C(=O)[C@H](Cc3ccc(O)cc3)n3cc([C@@H](N)CC(C)C)nn3)CC2)n1 returned DT40 TDP1 CPT -17%, HT1080 IDH1KD tx 5%, HT1080-NT tox 7%, TDP1 cell noCPT -4% and IL-1B inflam inh -8.
Cc1c(C(=O)OCC(=O)Nc2ccc(C(N)=O)cc2)cccc1[N+](=O)[O-] was read as DT40 TDP1 CPT -4%, HT1080 IDH1KD tx -1%, HT1080-NT tox -5%, TDP1 cell noCPT -14% and IL-1B inflam inh 20.
CC(C)(C)OC(=O)N1CCCC(C(=O)Nc2cccc(C(=O)NCCCc3ccccc3)c2)C1 (stereo not drawn) was read as DT40 TDP1 CPT inconclusive, HT1080 IDH1KD tx -1%, HT1080-NT tox 4%, TDP1 cell noCPT inconclusive and IL-1B inflam inh -2.
For CS(=O)(=O)N1CCC(C(=O)Nc2ccc(Cl)cc2Cl)CC1 the results were DT40 TDP1 CPT 8%, HT1080 IDH1KD tx -2%, HT1080-NT tox 3%, TDP1 cell noCPT 0% and IL-1B inflam inh -18.
Screening O=C(CSc1ncnc2sc3c(c12)CCCC3)c1ccccc1 returned DT40 TDP1 CPT 29µM*, HT1080 IDH1KD tx -5%, HT1080-NT tox -4%, TDP1 cell noCPT inconclusive and IL-1B inflam inh -16.
Screening O=C(c1noc2c1CCCC2)N1CCC(CO)(Cc2ccccc2Cl)CC1 returned DT40 TDP1 CPT -27%, HT1080 IDH1KD tx -5%, HT1080-NT tox -3%, TDP1 cell noCPT inconclusive and IL-1B inflam inh -81*.
For Fc1ccc(-c2csc3ncnc(N4CCN(c5ccccc5)CC4)c23)cc1 the results were DT40 TDP1 CPT inconclusive, HT1080 IDH1KD tx -15%, HT1080-NT tox -10%, TDP1 cell noCPT inconclusive and IL-1B inflam inh 3.
`Cc1ccc(OCCCCN2CCC(C)CC2)c(Br)c1` gave DT40 TDP1 CPT 23µM*, HT1080 IDH1KD tx -16%, HT1080-NT tox -8%, TDP1 cell noCPT inconclusive and IL-1B inflam inh -29.
CC(C)(C)c1ccccc1NC(=O)CSc1nc(-c2cccs2)cc(C(F)(F)F)n1 was read as DT40 TDP1 CPT 21µM* and TDP1 cell noCPT inconclusive.
Screening O=C1SCCN1N=Cc1ccc([N+](=O)[O-])o1 returned DT40 TDP1 CPT 8.2µM*, HT1080 IDH1KD tx -5%, HT1080-NT tox inconclusive, TDP1 cell noCPT 18µM* and IL-1B inflam inh 9.
Cc1cnc(-n2ncc(C(=O)NCCN3CCOCC3)c2C(C)C)nc1-c1ccc(F)cc1 was read as DT40 TDP1 CPT 0% and TDP1 cell noCPT -20%.
Screening Cc1ccc(CNC(=O)C2CCN(S(=O)(=O)c3ccc4c(c3)CC(C)N4C(=O)C3CC3)CC2)cc1 (stereo not drawn) returned DT40 TDP1 CPT -11%, HT1080 IDH1KD tx -19%, HT1080-NT tox inconclusive, TDP1 cell noCPT 0% and IL-1B inflam inh -2.
`COCCNC(=O)c1sc2ncn(CC(=O)N3CCCCC3)c(=O)c2c1C` gave DT40 TDP1 CPT inconclusive, HT1080 IDH1KD tx 6%, HT1080-NT tox 0%, TDP1 cell noCPT 26µM* and IL-1B inflam inh 12.
`CN1CCN(C2CCCCC2NS(=O)(=O)c2ccccc2)CC1` (stereo not drawn) gave DT40 TDP1 CPT -13%, HT1080 IDH1KD tx 3%, HT1080-NT tox 0%, TDP1 cell noCPT 18% and IL-1B inflam inh -18.
`CCN1C(=O)CC(C(=O)O)SC1=Nc1ccc(OC)cc1` (stereo not drawn) gave DT40 TDP1 CPT -23%, HT1080 IDH1KD tx -5%, HT1080-NT tox 2%, TDP1 cell noCPT -12% and IL-1B inflam inh 0.
`CC(C)NC(=O)c1ccc(Cn2c(=O)c3cccn3c3cccnc32)cc1` gave DT40 TDP1 CPT 4% and TDP1 cell noCPT inconclusive.
`COc1ccc(S(=O)(=O)Nc2ccccc2C(=O)NCc2ccco2)cc1` gave DT40 TDP1 CPT 21µM*, HT1080 IDH1KD tx 23%, HT1080-NT tox 22%, TDP1 cell noCPT inconclusive and IL-1B inflam inh 12.
Screening CCN(CC)c1ccc(NC(=O)Cn2ncc3c(C)n(Cc4ccccc4F)c(C)c3c2=O)c(C)c1 returned DT40 TDP1 CPT inconclusive, HT1080 IDH1KD tx 28%, HT1080-NT tox 18%, TDP1 cell noCPT 21µM* and IL-1B inflam inh 21.
CCN(CC)S(=O)(=O)c1cccc(NC(=O)CN(C)C2CCCCC2)c1 was read as DT40 TDP1 CPT inconclusive, HT1080 IDH1KD tx -6%, HT1080-NT tox -18%, TDP1 cell noCPT 15µM* and IL-1B inflam inh 11.
Screening C[C@H]1CN([C@@H](C)CO)C(=O)c2cc(C#CC3CCCC3)cnc2O[C@H]1CN(C)C(=O)Cc1ccccn1 returned DT40 TDP1 CPT 4%, HT1080 IDH1KD tx 1%, HT1080-NT tox 15%, TDP1 cell noCPT 4% and IL-1B inflam inh -1.
For CCN(CC)CCNC(=O)c1ccc2c(=O)n(C3CCCC3)c(=S)[nH]c2c1 the results were DT40 TDP1 CPT inconclusive, HT1080 IDH1KD tx 20µM*, HT1080-NT tox inconclusive, TDP1 cell noCPT -29% and IL-1B inflam inh 6.
O=C(Nc1ccc([N+](=O)[O-])cc1)Nc1cnccn1 was read as DT40 TDP1 CPT inconclusive, HT1080 IDH1KD tx -8%, HT1080-NT tox -13%, TDP1 cell noCPT 16µM* and IL-1B inflam inh inconclusive.
Screening O=C(Nc1ccc(N2CCN(C(=O)c3ccccc3)CC2)cc1)c1cc2ccccc2o1 returned DT40 TDP1 CPT 6.5µM*, HT1080 IDH1KD tx inconclusive, HT1080-NT tox -21%, TDP1 cell noCPT 5.2µM* and IL-1B inflam inh -97*.

Assay outcomes (PubChem)
